This is a sample that favours compounds with a hit; in the whole collection about 14% have one here.
Shiga inhibitor – inhibitors of Shiga toxin in Vero cells; inhibition, % at 38.7 µM; Vero cells, Shiga toxin protein synthesis inhibition reporter; AID 2315; 290,000 tested, 9.2% active; in the data active = inhibition mostly above about 28%, no sharp cut-off; inactive = mostly below about 43%
LmPK inh – LmPK (Leishmania mexicana) enzyme inhibition | Q27686 | purified LmPK, Kinase-Glo ATP luminescence, 1 h | Potency, µM (top dose mostly 57.5 µM), usual class: inhibitors | 290,000 tested, 0.37% active | AID 1721
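qHTS format; LmPK 0.1 nM; substrates PEP 0.5 mM and ADP 0.1 mM. One-hour room-temperature incubation, then coupled luciferase luminescence; 0.5 nM enzyme wells mark activation.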
NS1 inh – blocks influenza NS1 protein function | Potency, µM (doses to about 46.1 µM) | 270,000 tested, 0.4% active; calls by dose curve; note: actives are rising curves; nearly all actives have a fitted effect of over 50% in size
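Compounds were scored for reversing the slow growth caused by influenza A NS1 in S. cerevisiae, measured by optical density at 600 nm. Assay medium contained 2% galactose at pH 6.0; NS1-free yeast of the same strain were the positive control.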
Giardia FBPA inh – inhibitors of Giardia lamblia fructose-1,6-bisphosphate aldolase; AID 2451; 290,000 tested, 0.71% active; purified Giardia FBPA; Potency, µM (doses to about 59.6 µM), hits mostly inhibitors; note: nearly all actives have a fitted effect of over 55% in size
Target sequence (A8B2U2 whole entry, looked up): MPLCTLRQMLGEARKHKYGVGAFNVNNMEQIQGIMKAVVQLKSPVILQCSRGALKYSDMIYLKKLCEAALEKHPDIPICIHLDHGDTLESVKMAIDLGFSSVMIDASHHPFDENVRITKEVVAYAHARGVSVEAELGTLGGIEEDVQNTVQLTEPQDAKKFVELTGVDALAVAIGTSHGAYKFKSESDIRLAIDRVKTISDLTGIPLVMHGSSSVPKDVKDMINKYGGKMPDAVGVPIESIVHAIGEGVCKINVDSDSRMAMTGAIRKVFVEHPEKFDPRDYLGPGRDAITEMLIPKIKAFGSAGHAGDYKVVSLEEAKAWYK
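40 nM FBPA preincubated 10 min at RT with compound (up to 57.5 uM final), then substrate plus GAPDH/TPI/NAD/arsenate coupling and diaphorase/resazurin added. Fluorescence read after 20 min at RT, 525/598 nm.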
Cycloheximide cs – counter-screen hit for Shiga toxin inhibitors, cycloheximide. 300,000 tested, 12% active. max response, %. cell reporter, cycloheximide protein synthesis inhibition counterscreen; in the data active = max response mostly above about 13%, no sharp cut-off; inactive = mostly below about 14%; note: read at 38.3 µM for the half of the compounds with a filed dose
Hits are given with their value; 0 = inactive; ? = inconclusive; - = not tested or not shown; + = active, no number; [ ] = another dose, or the depositor's remark. Unless noted, calls come from the whole dose curve; as a rule, active = well fitted curve in the direction sought with a large enough effect; inconclusive = small, poorly fitted or top-dose-only effect, or another doubt; inactive = no such curve, though single readings can be large; an effect the other way counts as inactive or inconclusive.

SMILES	Shiga inhibitor	LmPK inh	NS1 inh	Giardia FBPA inh	Cycloheximide cs
CCOC(=O)c1ccc(N2Cc3ccccc3C2=N)cc1	126	0	0	0	34
CCc1ccc(N2CC(C(=O)NC3CCCCC3C)CC2=O)cc1 (stereo unspecified)	0	0	0	0	0
COc1ccc(NC(=O)CN(c2ccc(OC)cc2)S(=O)(=O)c2ccc(OC)c(OC)c2)cc1	0	0	0	0	0
C[C@H](NC(=O)CNC(=O)[C@@H](NC(=O)[C@H](Cc1ccccc1)NC(=O)CNC(=O)CNC[C@@H](N)Cc1ccccc1)[C@@H](C)O)C(=O)N[C@@H](CCCN=C(N)N)C(=O)N[C@@H](CCCCN)C(=O)N[C@@H](CO)C(=O)N[C@@H](C)C(=O)N[C@@H](CCCN=C(N)N)C(=O)N[C@@H](CCCCN)C(N)=O	0	-	-	0	0
COc1ccc(C(=O)NCC(=O)OCC(=O)NCCC2=CCCCC2)cc1	0	0	0	0	0
CCS(=O)(=O)N1CCCC(c2nc(-c3cccc(OC)c3)no2)C1 (stereo unspecified)	104	0	0	0	42
CC(=O)Nc1ccc(C(=O)CSc2nnnn2C)cc1	0	0	0	0	0
COC(=O)Nc1ccc2c(c1)OCO2	0	0	0	0	0
Cc1ccc(Nc2nc(-c3ccccc3)c(CC(=O)O)s2)cc1	82	0	-	0	47
O=c1cnc2cnc(Oc3cccc(Cl)c3)nc2n1C1CC1	-	-	-	0	-
COc1ccc(/C=C2\Sc3ccc(C(=O)NCCCN4CCCC4)cc3N(C)C2=O)cc1OC	0	0	0	0	0
Cc1ccnc(NC(=O)c2cnc(Cl)c(Cl)c2)c1	116	0	0	0	32
CCCC[C@H]1CCCO[C@@](C(=O)NCCN2CCOCC2)(C(F)(F)F)C1	0	-	-	0	0
Cc1ccc(OCc2ccc(C(=O)NCc3cccnc3)cc2)cc1C	52	0	0	0	33
Cc1ccc(NC(=O)c2cc(-c3ccco3)on2)cc1C	99	0	0	0	38
O=C(Nc1cccnc1)c1ccc([N+](=O)[O-])o1	71	0	0	0	38
c1ccc2sc(SCc3ccc(-c4nnco4)cc3)nc2c1	73	0	0	0	38
COc1ccc(N(CC(=O)NC2CCCC2)C(=O)CCC(=O)Nc2cc(C)on2)cc1OC	0	0	0	0	0
C=CCOc1cccc(C(=O)Nc2ncn[nH]2)c1	0	0	0	0	0
O=C(CCl)N(Cc1ccccc1)c1ccccc1	0	0	-	0	26
COCc1cc(C)nc2sc(C(=O)Nc3ccccc3OC)c(N)c12	0	0	0	0	0
COc1cccc(Nc2ncc3nc(CCc4ccccc4)c(=O)n(C[C@H]4CCCO4)c3n2)c1	-	-	-	0	-
COc1ccccc1C(=O)Nc1cccc(SC)c1	66	0	0[9.22 µM]	0	33
Fc1ccc(NC(=S)N2CCc3ccccc3C2)c(F)c1	67	0	0	0	32
O=C(Nc1cccc(C(F)(F)F)c1)c1cc[n+]([O-])cc1	0	0	0	0	0
SMILES	Shiga inhibitor	LmPK inh	NS1 inh	Giardia FBPA inh	Cycloheximide cs
C=CCNc1nc(Nc2ccc(OC)cc2)nc(OC)n1	0	0	0	0	0
CN1CCN(C(=S)Nc2cc([N+](=O)[O-])ccc2Cl)CC1	0	0	0	?	11.3
O=C(COC(=O)c1ccco1)c1ccc(S(=O)(=O)N2CCCCC2)cc1	0	0	0	-	0
O=C(N/N=C/c1ccc(Cl)s1)C(O)c1ccccc1 (stereo unspecified)	0	0	0	0	0
COc1ccc(S(=O)(=O)N2CCOC2CNC(=O)C(=O)NCC(C)C)cc1OC (stereo unspecified)	0	0	0	-	0
CCc1ccc(-c2cc(C)no2)cc1S(=O)(=O)NCc1ccccc1OC	0	0	0	0	0
O=C1C(=Cc2ccco2)C(=O)c2ccccc21	0	?	0	0	37
COc1cc(/C=C/c2nc3ccccc3c(=O)[nH]2)cc(OC)c1OC	0	0	0	0	28
O=C(CSc1n[nH]c(=O)n1C1CC1)c1ccc(F)cc1	0	0	0	0	13.5
COc1ccccc1C(=O)C1CCCN(C(=O)Nc2ccccc2F)C1 (stereo unspecified)	73	0	0	0	28
S=C(NCc1ccco1)Nc1ccc(Br)cc1Cl	0	0	0	0	18
Cn1c(SCC(=O)c2ccccc2)nnc1-c1ccco1	63	0	0	0	41
CCOc1ccc(-c2nnc(NC(=O)CCCOc3cccc(C)c3)o2)cc1	70	0	0	0	26
C=CCc1ccc(OCC(O)CO)c(OC)c1 (stereo unspecified)	0	0	0	0	0
O=C(N/N=C/C(Br)=C\c1ccccc1)c1ccco1	47	0	0	0	46
CC(C)NC(=O)c1ccc(N(Cc2ccccc2)S(C)(=O)=O)cc1	0	0	0	0	0
Cc1ccc(O)c(N=NC2=C(O)CC(C)(C)CC2=O)c1	56	0	0	0	56
O=C(O)CCc1ccc(-c2ccccc2)n1-c1cccc(O)c1	54	0	0	0	23
O=C(N/N=C/c1ccc(OCc2ccccc2)cc1)c1ccco1	55	0	0	0	36
Clc1ccc(COc2ccccc2-c2ccnc3ncnn23)cc1	77	0	-	0	39
Cc1cc(C)c(C#N)c(SCC(=O)C2CC2)n1	43.2	0	0	0	24.0
Cc1ccc(Cl)cc1NC(=O)CCC(=O)Nc1cc(Cl)ccc1C	0	0	0	0	0
CCOc1ccc(-c2nc(-c3ccncc3)no2)cc1OCC	40	0	0	0	17
CC1=N[C@@](C)(COC(=O)[C@]2(C)N[C@](C)(CO)CO2)COC1=O	-	-	0	-	-
Cc1ccc(NC(=O)c2cc(-c3ccco3)on2)cc1	133	0	0	?	41
SMILES	Shiga inhibitor	LmPK inh	NS1 inh	Giardia FBPA inh	Cycloheximide cs
Cc1cccc(-c2nc(C#N)c(NCc3ccco3)o2)c1	54	0	0	0	57
Cc1nc(Nc2ccccc2Cl)sc1C(=O)Nc1ccccc1	0	0	0	0	19
CC(=O)O[C@@H]1CC2C(C)(C)C(=O)C=C[C@]2(C)C2CC[C@]3(C)C(=CC[C@H]3C3CO[C@@H](C(C)(C)O)[C@H](O)C3)[C@@]21C (stereo partly specified)	-	-	-	0	-
CC(=O)Nc1cc(C(=O)c2ccccc2)ccc1N1CCOCC1	0	0	0	0	0
COc1cccc(C(=O)NCCSCc2c(F)cccc2Cl)c1	-	0	0	0	22
COc1ccc(C(=O)NCCCCCCNC(=O)c2ccc(OC)cc2)cc1	0	0	0	0	16
CCNC(=S)NNC(=O)c1csc(CC)c1	0	0	0	0	0
O=C(CN1CCCCCC1)Nc1ccc(Br)cn1	0	0	?	0	15
Cc1ccnc(NC(=O)c2ccc3c(c2)C(=O)N(CCC(C)C)C3=O)c1	0	0	0	-	0
O=C(Nc1ccc2c(c1)OCO2)c1nn(-c2ccccc2)c(=O)c2ccccc12	0	0	0	0	0
Cc1nc2ccccc2c2nc3ccccc3n12	0	0	0	0	0
NC(=O)Nc1ccc(Cl)cc1	0	0	0	0	0
CNc1nnc(-c2ccc(N(C)C)cc2)s1	0	?	0	0	18

Compound activity (PubChem BioAssay)
